# Data taken from PubChem BioAssay AID434958 (Southern Research Specialized Biocontainment Screening …, 2010).
# In all, about 1,200 compounds went through this assay and about 400 (33%) were called active. Not all results are given here. Measured potencies and affinities stand elsewhere. A number with no mark means an inactive call. The rule behind the calls is not given here.
# Test: mammalian cell cytotoxicity, dose response, cytotoxicity control (AID 434958);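 note: cells exposed to compound for 72 hours before readout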
# Settings: cytotoxicity counter-screen; series mostly up to 40 µM; viability: at the top concentration
row,SMILES,viability [%]
1,CCC(C(=O)NC1C(=O)N2C(C(=O)O)=C(CSc3nnc(C)s3)CSC12)c1ccccc1 (stereo not drawn),107
2,Cn1nnnc1SCC(=O)Nc1ccccc1[N+](=O)[O-],99.1
3,Cc1ccc(-n2nnnc2Sc2nc([N+](=O)[O-])nn2C)c(C)c1,100
4,O=C(Nc1ccccc1)Nc1csc2ccccc12,83.7
5,O=C(NC1CCCCC1)C1CCN(c2nccs2)CC1,98.2
6,O=C(NC1c2ccccc2-c2ccccc21)c1ccco1,109
7,C/C(=N/NC(=O)c1cccs1)c1ccc(NC(=O)COc2ccc(Cl)cc2)cc1,98.6
8,Cc1ccc(/C=N/NC(=O)c2cccs2)s1,89.3
9,CCOc1ccc2nc(NC(=O)c3cnccn3)sc2c1,88.1
10,Cc1cc(C)c(-c2c(O)c3ccccc3n(C)c2=O)c(C)c1,92.4
11,Cc1cc(Br)ccc1NC(=O)CN1C(=O)C2CC=CCC2C1=O (stereo not drawn),97.8
12,COc1cc(OC)cc(-c2c(C#Cc3ccsc3)c3cc(-c4ccc(OC)nc4)ccc3n2C)c1,91.5
13,CCOc1cccc(=O)c2c(C)n(Cc3ccccc3)c(C)c12,101
14,CCOc1cc(N2CCOCC2)c(OCC)cc1NC(=O)c1cc(C)cc(C)c1,93
15,Cn1c(=O)[nH]c(=O)c2c1nc(Br)n2CCC(=O)c1ccccc1,97.2
16,C=CCSc1nnc2c(n1)OC(c1c(C)[nH]n(-c3ccccc3)c1=O)Nc1ccccc1-2 (stereo not drawn),93.2
17,CCCCCc1ccc(-c2ccc(/C=C/C(N)=O)cc2)nc1,102
18,CN1c2ccccc2C(=O)NC1c1ccc([N+](=O)[O-])s1 (stereo not drawn),99.2
19,Cc1cccc(Cl)c1NC(=S)NN,95.5
20,CCOC(=O)c1sc(NC(=O)Cn2nnc3sc4c(c3c2=O)CCC(C(C)(C)C)C4)nc1C (stereo not drawn),106
21,CC1CCCN(C(=O)C2CCN(c3ncnc4c3nc3n4CCCCC3)CC2)C1 (stereo not drawn),92.2
22,CCOC(=O)NC1c2ccccc2Oc2ccccc21,93.1
23,O=C(NNC(=O)c1ccc(Oc2cc(Cl)cc(Cl)c2)o1)c1ccccc1,85.5

row,SMILES,viability [%]
1,CC(=O)c1ccccc1OCCOc1ncnc2sccc12,85.5
2,COc1ccc([N+](=O)[O-])cc1NS(=O)(=O)c1ccc(C(=O)N2CCCC2)cc1,92
3,CC(=O)c1ccc(NC(=S)Nc2ccc(N3CCOCC3)cc2)cc1,100
4,O=C(Cc1ccccc1)NC(=S)Nc1ccc(N2CCCCC2)cc1,84.1
5,Cc1ccc(CNC(=O)c2cn(C)c3ccc(S(=O)(=O)N4CCOCC4)cc3c2=O)cc1,98.9
6,Cc1cccc2nc(COc3ccc4ccccc4c3Br)cn12,94.6
7,COC(=O)C1=C(C)NC(=O)/C1=C\c1cc(C)n(-c2cc(C)cc(C)c2)c1C,89.7
8,CCOC(=O)CNC(=O)c1cccnc1Oc1ccc(Cl)cc1,104
9,COc1ccccc1NS(=O)(=O)c1cccc(N2CC(O)=C(c3ccccc3)C2=N)c1,100
10,O=C(CCN1C(=O)c2ccccc2S1(=O)=O)Nc1ccc(Cl)cc1,102
11,CCC(=O)NC(=S)Nc1ccc(NC(=O)c2ccccc2[N+](=O)[O-])cc1,99.2
12,CC(/C=N/NC(=O)c1cc(-c2cccs2)[nH]n1)=C\c1ccccc1,84.3
13,Cc1ccc(C)c(SCc2noc(C(=O)NCC3CCCO3)c2C(=O)O)c1 (stereo not drawn),97
14,COC(=O)c1ccc(/C=N/Nc2nc(-c3ccc(C)cc3)cs2)cc1,104
15,O=C(O)Cc1csc(Nc2cccc(Cl)c2)n1,98.4
16,CCOC(=O)N1CCN(CC(=O)Nc2nnc(C(F)(F)F)s2)CC1,98.6
17,COC(=O)N1C(=O)[C@](Cc2ccccc2)(c2ccccc2)N1C(=O)OC,96.3
18,COc1ccc(Nc2cc(C(=O)NCc3ccco3)c3ccccc3n2)c(OC)c1,88.6
19,CCC(=O)Nc1cc(OC)c(NC(=O)c2ccccc2)cc1OC,92.4
20,CC(C)C(=O)Nc1ccc(NC(=S)NC(=O)c2ccc([N+](=O)[O-])cc2)cc1,103
21,Cn1c(O)c(C2=c3ccccc3=NC2=O)[nH]c1=S,88.5
22,C=CCNC1=C(Cl)C(=O)N(c2cccc(Cl)c2Cl)C1=O,110
23,O=C(CN1C(=O)c2cccc([N+](=O)[O-])c2C1=O)N1CCN(c2ccc(F)cc2)CC1,102

row,SMILES,viability [%]
1,Cc1cc(C)c(O)c(-c2cc(C(=O)NCc3ccccc3)[nH]n2)c1,83.2
2,CCCn1nc2cc(C(=O)NCCCCc3ccccc3)ccc2c1OCC,96.3
3,COCCCNc1nc(SCc2ccccc2)nc2sc3c(c12)CCC3,94.6
4,CCC(CC)c1nnc(NC(=O)c2ccc(N3CCCCC3)c([N+](=O)[O-])c2)s1,88.6
5,Cc1cc2ccccc2n1CCNC(=O)COc1ccccc1,88.3
6,Cc1ccc(C(=O)NCCc2nnc3ccc(SCC(=O)Nc4ccccc4C)nn23)cc1,91.8
7,O=C(CNc1ccccc1Cl)Nc1cc(S(=O)(=O)N2CCOCC2)ccc1Cl,88.4
8,CCN(CC)c1ccc(S(=O)(=O)N2CCOCC2)cc1NC(=O)CSc1cccc[n+]1[O-],99.1
9,CC(=O)COc1ccc2c3c(c(=O)oc2c1C)CCCCC3,88.8
10,CCOC(=O)Cn1nc(-c2ccc(C)cc2)c2ccccc2c1=O,99.6
11,CCOC(=O)C1CCN(C(=O)CCCCn2c(=O)[nH]c3ccccc3c2=O)CC1,101
12,Cc1ccc(NC(=O)C2(c3ccccc3)CC2(Cl)Cl)cc1C (stereo not drawn),88.7
13,CCOc1cc(/C=N\Nc2ccc([N+](=O)[O-])cc2)ccc1OCC(=O)Nc1ccc(C)c(C)c1,92.4
14,Cc1ccccc1OCC(=O)Nc1ccccc1N1CCCCC1,84.7
15,CN(C)C(=O)c1ccc(-n2nc(C(F)(F)F)c3c2CCCC3)cc1,105
16,CC(=O)Nc1cccc(/C(C)=N/NC(N)=S)c1,98.6
17,Cc1c(-c2ccccc2)cnc2c(C)cccc12,94
18,Cc1cc(NC(=O)COc2nnc(-c3ccccc3)c3ccccc23)no1,102
19,Cc1cc(NC(=O)CSc2ncnc3c2cnn3-c2ccccc2)no1,107
20,CCOC(=O)c1ccc(C(=O)NNC(=O)C2CC=CCC2)cc1 (stereo not drawn),95.2
21,O=C(Nc1ccccc1)c1c2c(nc3ccccc13)CCCC2,109
22,CC12CCC(C/C1=N/NC(=O)Nc1ccccc1)C2(C)C (stereo not drawn),83.7
23,Cc1cc(C)c(C)c(S(=O)(=O)N2C(=S)NC(=O)C2C(C)C)c1C (stereo not drawn),89.1

row,SMILES,viability [%]
1,O=C(c1cc2c(s1)CCCC2)n1cccn1,101
2,O=C(N/N=C\c1cn[nH]c1-c1ccc(Cl)cc1)c1cccs1,95.4
3,O=C(CSc1nnc(SCc2ccc(Cl)cc2)s1)c1ccc2c(c1)OCO2,93.7
4,C=CCSc1nc2c(c(-c3ccsc3)c1C#N)CN(C)CC2,92.9
5,O=C(NN1C(=O)C2C(C1=O)C1C=CC2C12CC2)c1ccncc1 (stereo not drawn),106
6,O=c1[nH]c(CN(CCO)CCO)nc2c1C1(CCCCC1)Cc1ccccc1-2,94.6
7,CN(/N=C/c1ccncc1)c1cnc2ccccc2n1,87
8,c1ccc(-c2n[nH]c3c2CCC3)cc1,97.4
9,CSc1ncnc2c1ccn2CC(=O)Nc1ccc(C)c(C)c1,109
10,CCCOc1ccccc1NC(=O)/C=C/C(N)=O,104
11,CC(=O)OCC(=O)Nc1ccc(C(C)=O)cc1,97.7
12,CC(C)(C)[C@@H]1C=C(C(=O)Nc2ccccc2)O[C@H](OCc2ccc(CO)cc2)C1,84.5
13,Cc1cccnc1NC(=S)NC(=O)c1cncc(Br)c1,97.7
14,COc1ccc(CNC(=O)C2CCN(S(=O)(=O)c3c(C)noc3/C=C/N(C)C)CC2)cc1,99.2
15,CC(C)(C)C1CCC(OCC(O)CN2CCN(c3ccccn3)CC2)CC1 (stereo not drawn),92.3
16,COc1ccc(-c2csc(-c3cccs3)n2)c(OC)c1,91
17,CCC(=O)Oc1oc(-c2ccccc2)nc1C=Nc1ccc(C)cc1,85.8
18,CCn1cc(C(=O)O)c(=O)c2cc(F)c(N3CCN(C(=S)NC(=O)c4ccccc4C)CC3)cc21,96.7
19,COC(=O)c1cc(OC)c(OC)cc1NC(=S)N1CCN(C)CC1,97.6
20,Cc1nnc(SCC2=C(C(=O)O)N3C(=O)C(NC(=O)COc4ccc(F)cc4)C3SC2)s1 (stereo not drawn),109
21,CC1CN(C(=S)NC(=O)c2cccc([N+](=O)[O-])c2)CC(C)O1 (stereo not drawn),97.2
22,O=C(Oc1c(-c2ccccc2)c(=O)n2c3c(cccc13)CC2)c1cccc([N+](=O)[O-])c1,99
23,COc1ccc(C(=O)Nc2cccc3c2CCCC3)c(OC)c1,89.2

row,SMILES,viability [%]
1,COc1cc(C(=S)N2CCOCC2)ccc1OC(=O)c1ccc([N+](=O)[O-])cc1[N+](=O)[O-],84.7
2,CN(C)c1ccc(/C=N/NC(N)=S)cc1[N+](=O)[O-],101
3,O=C(CCCCCN1C(=O)c2cccc([N+](=O)[O-])c2C1=O)Nc1ccccc1F,105
4,CC(=O)NC(=S)Nc1ccc(NC(=O)c2cccs2)cc1,107
5,CCN=c1scc(-c2ccccc2)n1/N=C/c1ccccn1,89.3
6,CC1CCc2nc(NC(=O)C3COc4ccccc4O3)sc2C1 (stereo not drawn),84.2
7,COc1ccc(CCNCc2csc3nc4ccccc4n23)cc1OC,90
8,Cc1cc(C)cc(NC(=S)NN)c1,80.8
9,CSc1ccc(/C=C/C(=O)NC23CC4CC(CC(C4)C2)C3)cc1,85.6
10,c1ccc(-c2cc3ccccc3[nH]2)cc1,99.8
11,C/C(=N\NC(=O)c1cc2c(s1)CCC(C)C2)c1ccc[nH]1 (stereo not drawn),93.7
12,Cc1cccc2c(C(=O)n3cccn3)cc(-c3ccccc3Cl)nc12,104
13,O=C(Oc1c(-c2ccccc2)c(=O)n2c3c(cccc13)CC2)c1ccc(F)cc1,104
14,COc1ccc(OC)c(-c2cc(C(=O)Nc3c(C)n(C)n(-c4ccccc4)c3=O)no2)c1,84.8
15,COc1ccccc1-c1cc(C(=O)Nc2c(C)n(C)n(-c3ccccc3)c2=O)no1,100
16,O=C(CCSc1ccc(Cl)c(Cl)c1)NC12CC3CC(CC(C3)C1)C2,85.1
17,COc1ccnc(CS(=O)c2nc3cc(OC(F)F)ccc3[nH]2)c1OC (stereo not drawn),99.2
18,O=C(CSc1ccc([N+](=O)[O-])cn1)Nc1ccc(N2CCOCC2)cc1,101
19,O=C(Nc1ccc(N2CCCCC2)cc1)c1cc([N+](=O)[O-])cc([N+](=O)[O-])c1,83.6
20,O=C(Nc1ccccc1N1CCCC1)c1ccc2c(c1)OCO2,91
21,CC(C(=O)Nc1cc([N+](=O)[O-])ccc1Cl)N1CCN(c2ccccc2O)CC1 (stereo not drawn),83.3
